The text below walks through data of the supplement of paper PMC6555819.

The experiment has as its system VDR:RXRa (NR concentration 270 nM, RXRa partner concentration 90 nM). The experiment can be described thus: PBM binding z-score (relative to random genomic background probes); higher = stronger binding; sequences stand for … in GC…GCGATTGACAGCGTAGAATGAAGG
As to the method:
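Protein-binding microarray (Agilent 4x180K custom design, double-stranded 60-nt probes: 5' GC cap, 34-nt variable region, 24-nt constant primer region; full probe sequence given). Purified or IVT nuclear receptor:RXRα heterodimers (3:1 NR:RXRα, mostly 270:90 nM) or homodimers were incubated for 1 h in PBS with 2% milk and no ligand, then detected with Alexa488 antibodies. Fluorescence from o1-orientation probes (~5 replicates averaged) was converted to z-scores against 500 random hg19 background probes. Variable regions are seed direct-repeat (DR0–DR5) sites, all their single-nucleotide variants and half-site ablations.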
For AATACAGGGTCATCGTAGGCCAGAGTTCGCACAG, the PBM binding z-score was found to be 5.79.
For the sequence TATATTAGTTGATTAGGGCAACCGAAACAGCGGA, the PBM binding z-score is 0.452.
On to TCAGACACGTGAAGGTAACTCAGGTACGCAGTCG, for which the PBM binding z-score was 0.881.
The figure for GCAACGAGGGCATTCGAGTTGATAGCATGGCGAT is 3.57; for TTACCAACGTGAGCTGAGGTCGTTGATCCAACTC it is 1.21; for TGTCAAAGATCAAAGGTAACGTAAGTATCCACAC it is 0.973.
The figure for TCATATAGGTAACGGTGAAAGTCGAACGATATGA is 0.164; for GCTGCTAGGTCAGGCTGGTCAGCTAACGGGTACG it is 0.677.
The figure for TCAGGCAGGTGAAGGTAACTCAGGTACGCAGTCG is 0.269.
In the case of AATACAGGGTCATCGTAGGCCAGATTACGCACAG, the PBM binding z-score came to 5.22.
The sequence CGTCAAAGTTCAACTAAGGTAACGTGAAGCACGC showed a PBM binding z-score of 4.37.
TCTTGTAGATCAATAGAGGCTAAGAAAGTGCGCT had a PBM binding z-score of 0.377.
The result for TTGCCTAGGTCATGCGGGCCAGTATAGTGTCGGC reads 2.8; that for ATCTATAGGTAACAAGTTCAGTGAAAGAGAGGAC, 2.43.
The result for ACGATTAGTTGAGACGAGGGCAACCGATAGGTTG reads 0.249; that for TCTGCTAGGTCCGTTGGTCAGCTAACGAGCTGCC, -0.499; that for ACAGACAGGTGATGAAGGTAACGCAGGCTATCAT, -0.0633.
GGAACGAGGGCAAGTTGATATCAGAGTTTGATGG displayed a PBM binding z-score of 1.42.
GCATATAGGTAATACAAGGTGAAAGCCCGATTGT: the PBM binding z-score was found to be 0.178.
The result for TCATATAGCTAAAGGTGAAAGTCGAACGATATGA reads 0.865; that for TCGAGTAGGTTAGTCGGGGAATTCAGCCAACATA, -0.318.
For AGAATGAGGTTCAGATCAGGGAAACAGAATACAT, the PBM binding z-score amounted to 0.949.
CCTAGCAGGCCAATCCGGGTCACTCAAGGCTTGA yielded a PBM binding z-score of 2.
As to AGTCAAAGTTCATCGAGGTAACGTAAGATATGCT, the PBM binding z-score is 6.17.
The result for CCTCGGAGGACAACAGGAGGACAGAGCTGCCAGA reads -0.461.
Sequence CCCGACAGGTGAGAAGGTAACTCAGCCTCGATTA came in with a PBM binding z-score of -0.17.
Turning to CCTGCTAGGTCAATGGTCATCTAAAGCAGCTCGC, the PBM binding z-score was 1.31.
The sequence TCTTGTAGACCAAGCAGGTTAAGAAAGCCTGAGT showed a PBM binding z-score of 0.582.
The figure for GCTTACGGGACAAAGGTTATAGCATGAATAGAAT is 1.24; for CCTGGGAGGACAACAGGAGGTCAGAGCTGCCAGA it is 1.99; for CATACTGGGCCATTCAGAGGTCATTGATCATATG it is 4.15.
The figure for ATTATTAGTTGAGACGAGGGCAACCGATAGGTTG is 1.29.
The result for TCATCTAGGTAAACAGGTGAAAGTCCGTAAGTTA reads 0.914; that for CGTCCAAGGTCAGCAGGTCATTGAAAGCGACGTG, 4.67.
Regarding CGAGACAGGTGAAAGGTAACTCAGTCTGGTACGC, the PBM binding z-score stood at 0.633.
The result for CGTCCAAGGTCAGGAGGTCAGTGAAAGCGACGTG reads 4.66; that for AGTCAAAGTTCATATAGGTAACGTAAGATATGCT, 4.4; that for TCTCGGAGGCCACGAAGGTCAGAGCTTTCCAGAG, 3.69.
For GCATATGGGTAATACAAGGTGAAAGTCCGATTGT, the PBM binding z-score came out at 0.212.
In turn, TCTATTAGTTGATTAGGGCAACCCAAACAGCGGA had a PBM binding z-score of 0.694.
